The values that follow come from PubChem BioAssay AID1851 (National Center for Advancing Translational Sciences (NCATS), 2009).

Usually AC50 stands for the concentration at which the activity in the assay is half-maximal.

Screen size: about 16,000 compounds; about 4,000 (25%) were called active. About 26% were inconclusive and are not listed. Calls come from the whole dose curve; as a rule, active = well fitted curve in the direction sought with a large enough effect; inconclusive = small, poorly fitted or top-dose-only effect, or effect the other way; inactive = no such curve, though single readings can be large or run the other way. Only a sample is shown.
% is set by controls: 0 for no effect and ±100 for the full control effect.

In this assay the target is Cytochrome P450 2C9 (Homo sapiens) (UniProt P11712). Description: Cytochrome panel assay with activity outcomes. The conditions noted are these: recombinant CYP, pro-luciferin dealkylation, luminescence, p450-cyp2c9; series mostly up to 57.1 µM.
Sequence of Cytochrome P450 2C9 (Homo sapiens) (P11712 whole entry, looked up): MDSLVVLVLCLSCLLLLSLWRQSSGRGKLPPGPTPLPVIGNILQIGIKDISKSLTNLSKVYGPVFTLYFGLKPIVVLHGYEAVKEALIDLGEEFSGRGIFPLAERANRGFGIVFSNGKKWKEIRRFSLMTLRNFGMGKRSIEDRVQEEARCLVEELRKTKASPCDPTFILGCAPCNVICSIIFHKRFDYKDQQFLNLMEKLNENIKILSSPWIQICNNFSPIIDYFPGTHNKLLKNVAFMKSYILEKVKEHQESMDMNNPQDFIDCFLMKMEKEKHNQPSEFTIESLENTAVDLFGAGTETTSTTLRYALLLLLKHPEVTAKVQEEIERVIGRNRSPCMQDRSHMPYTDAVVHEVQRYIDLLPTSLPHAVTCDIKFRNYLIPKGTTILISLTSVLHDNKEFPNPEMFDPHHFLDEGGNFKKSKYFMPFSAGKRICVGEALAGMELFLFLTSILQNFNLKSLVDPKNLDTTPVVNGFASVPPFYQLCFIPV
For the molecule `COC(=O)[C@@]1(Cc2ccc(OC)cc2)[C@H]2c3cc(C(=O)N4CCCC4)n(CCc4c[nH]c5cc(F)ccc45)c3C[C@H]2CN1C(=O)c1ccccc1`, the AC50 was 3.16 µM (active).

Turning to `COc1ccc(-n2c(=O)[nH]cc(C(=O)Nc3ccc4c(c3)OCCO4)c2=O)cc1`, the AC50 is 7.08 µM (active).

Consider `c1ccc(CNc2ccnc(-c3ccc4c(c3)OCO4)n2)cc1`, for which the activity, negative = inhibition is -0.997% [at 2.29 µM] (inactive).

Consider `Cc1ccc(C(=O)c2c[nH]c(C(=O)NCCCN3CCOCC3)c2)cc1`, for which the AC50 result is “inactive”.

With `Cc1c(C(=O)NC2CCCc3ccccc32)oc2ccc(S(=O)(=O)N3CCOCC3)cc12` (stereo not drawn), the AC50 is 7.08 µM (active).

As for `NC(=O)NC(=O)Nc1ccccc1Cl`, the AC50 entry was “inactive”.

`CC(C)N1CCN(c2ccc(OC[C@@H]3CO[C@@](Cn4cncn4)(c4ccc(Cl)cc4Cl)O3)cc2)CC1`: the activity, negative = inhibition is -13% [at 25.6 µM] (inactive).

On to `COc1ccc(C(=O)c2ccccc2)c(O)c1`, for which the AC50 entry is “inactive”.

Turning to `Cc1cccc(N2CCN(C(=O)CSCc3c(C)noc3C)CC2)c1C`, the AC50 is 12.6 µM (active).

As to `CS(=O)(=O)Nc1ccc([N+](=O)[O-])cc1Oc1ccccc1`, the AC50 is 3.16 µM (active).

On to `O=P(O)(CCc1ccccc1)C(O)c1ccccc1` (stereo not drawn), for which the AC50 result was “inactive”.

With `CCCCS(=O)(=O)NC1=NCN(Cc2ccco2)CN1`, the AC50 entry is “inactive”.

Turning to `CC(CC(=O)Nc1ccc(Cl)c([N+](=O)[O-])c1)c1ccccc1` (stereo not drawn), the AC50 was 14.1 µM (active).

`Cc1ccc(/C=N/NC(=O)c2cccs2)cc1[N+](=O)[O-]`: the AC50 is 3.98 µM (active).

In the case of `CO[C@@]12C[C@@H](COC(=O)c3cncc(Br)c3)CN(C)[C@H]1Cc1cn(C)c3cccc2c13`, the AC50 result is “inactive”.

Take `O=C(O)c1cccc(N2CCCC2=O)c1`: the AC50 was 12.6 µM (active).

In the case of `CCOC(=O)c1c(NC(=O)CSc2nnc(C)s2)sc2c1CCCCC2`, the AC50 was 11.2 µM (active).

As to `C=CCNc1oc(/C=C/c2ccccc2)nc1C#N`, the AC50 was 4.47 µM (active).

`Cc1noc(C)c1-c1cc(NCc2ccccc2)ncn1`: the activity, negative = inhibition is 24.9% [at 2.29 µM] (inactive).

For `CCOC(=O)c1sc(NC(=O)CSc2nc(C)cc(C)n2)c(C#N)c1C`, the AC50 was 3.55 µM (active).

`CNc1nc(-c2ccccc2CN(C)C)nc2ccccc12`: the activity, negative = inhibition is 4.11% [at 2.29 µM] (inactive).

As for `Cc1noc(C)c1C(=O)N1CCC[C@@]2(CCN(Cc3ccccc3)C2)C1`, the AC50 result was “inactive”.

`COc1cccc(-c2cncnc2NCCc2cnc[nH]2)c1`: the concentration at half-maximal activity (AC50) was 0.251 µM (active).

`N#C/C(=C\c1ccccc1)c1nc2ncccc2[nH]1`: the AC50 was 5.01 µM (active).

For `CCOC(=O)C1CCCN(c2ncnc3c2cnn3-c2ccc(Cl)cc2)C1` (stereo not drawn), the AC50 is 7.08 µM (active).

For `N[C@@H](Cc1c[nH]c2ccccc12)C(=O)O`, the AC50 result is “inactive”.

For `OCCNc1ncnc2c1ncn2[C@@H]1O[C@@H](CO)[C@H](O)[C@@H]1O`, the activity, negative = inhibition was 8.16% [at 11.4 µM] (inactive).

As to `O=C(CSc1ccc(Cl)cc1)Nc1ccc(N2CCN(c3ccccc3)CC2)c(F)c1`, the AC50 entry is “inactive”.

For `O=C(c1ccncc1)N1CCC[C@@]2(CCN(c3ccccc3)C2)C1`, the AC50 entry was “inactive”.

Regarding `CCOc1ccc(CCNC(=O)C2CC(=O)N(C3CCCC3)C2)cc1OCC` (stereo not drawn), the AC50 result was “inactive”.

Take `COc1ccc2nc(NC(C)=O)sc2c1`: the AC50 entry was “inactive”.

Regarding `Cn1sc(NC(=O)c2ccccc2)nc1=O`, the AC50 was 14.1 µM (active).

Consider `O=C1[C@@H]2[C@H]3[C@H](O)[C@H](O)C/C(=N/OCc4ccccc4)[C@@H]3CC[C@H]2C(=O)N1c1ccc(F)cc1F`, for which the activity, negative = inhibition is 12.2% [at 11.4 µM] (inactive).

As for `COc1cccc(-c2cc(NCc3cccnc3)ncn2)c1`, the activity, negative = inhibition was -28.7% [at 2.29 µM] (inactive).

Consider `NCCC(=O)NCCc1cnc[nH]1`, for which the AC50 entry is “inactive”.

Turning to `CC(=O)OC[C@@H]1O[C@H](C/C=N\O[C@@H](C)CN2CCCc3nc(C)c(C)cc32)C=C[C@@H]1OC(C)=O`, the activity, negative = inhibition is -0.762% [at 11.4 µM] (inactive).

For the molecule `C=CCn1c(-c2cccn(Cc3ccccc3)c2=O)n[nH]c1=S`, the AC50 result was “inactive”.

Take `CC(C)(C)NC[C@@H](O)c1ccc(O)c(CO)n1`: the activity, negative = inhibition was 6.16% [at 11.4 µM] (inactive).

As for `CSc1c(-c2ccccc2)nc2ccccc2c1C(=O)O`, the AC50 result was “inactive”.

For `O=C1[C@@H]2[C@H]3[C@H](O)[C@H](O)C/C(=N/OC[C@@H](O)COCc4ccco4)[C@H]3CC[C@H]2C(=O)N1c1ccc(F)cc1F`, the activity, negative = inhibition is -12.6% [at 11.4 µM] (inactive).

For `CNC(=O)c1nnn(Cc2ccccc2)c1NC(=O)C(F)(F)F`, the AC50 is 12.6 µM (active).

As for `CC(C)CNC(=S)N1CCN(C)CC1`, the AC50 result is “inactive”.

Turning to `NCCCCCCNS(=O)(=O)c1cccc2c(Cl)cccc12`, the AC50 was 3.16 µM (active).

`Nc1ncnc2c1nc(Sc1ccc(Cl)cc1)n2[C@@H]1O[C@H]2COP(=O)(O)O[C@@H]2[C@H]1O`: the AC50 entry is “inactive”.

Regarding `COc1ccc(N2CC(C(=O)OCC(=O)c3cccc(OC)c3)CC2=O)cc1` (stereo not drawn), the AC50 is 17.8 µM (active).

For `CNc1nc(-c2ccccc2C)nc2ccccc12`, the activity, negative = inhibition was 24.9% [at 2.29 µM] (inactive).

As to `CC[N+](C)(CC)CCOC(=O)C1c2ccccc2Oc2ccccc21`, the AC50 entry is “inactive”.

As for `Cc1c(Cl)cccc1NC(=O)CCC(=O)NNC(=O)c1ccco1`, the AC50 result is “inactive”.

`COc1ccc(C(=O)C(OC(=O)CNC(=O)c2ccco2)c2ccccc2)cc1` (stereo not drawn): the AC50 is 20 µM (active).

In the case of `CS(=O)(=O)N1CCC2(CCCN(C(=O)Nc3cccc(F)c3)C2)CC1`, the AC50 result is “inactive”.

In the case of `Cc1noc(C)c1-c1ccc2ncnc(N(C)Cc3ccco3)c2c1`, the activity, negative = inhibition is -29% [at 2.29 µM] (inactive).

With `CC(=O)CCCCn1c(=O)c2c(ncn2C)n(C)c1=O`, the AC50 entry was “inactive”.

For the molecule `Cc1ccc(-c2ccc(/C=N/NC(=S)Nc3ccccc3)o2)cc1[N+](=O)[O-]`, the AC50 was 3.98 µM (active).

Take `Cc1noc(C)c1-c1nc(N2CCN(C)CC2)c2ccccc2n1`: the activity, negative = inhibition was 1.84% [at 2.29 µM] (inactive).

Take `O=C(c1ccco1)N1CCC2(CC1)CCN(c1ccc(-c3ccccc3)cc1)CC2`: the AC50 entry is “inactive”.

On to `CCN1CCN(c2nc(C)c3c(n2)CCCC3=O)CC1`, for which the AC50 result was “inactive”.

In the case of `CCn1c(SCC(=O)Nc2nc3ccc(C)cc3s2)nc2c(c1=O)SC(C)C2` (stereo not drawn), the AC50 was 3.16 µM (active).

Consider `COC(=O)[C@@]1(Cc2ccc(F)cc2)[C@H]2c3cc(C(=O)N(C)C)n(Cc4ccc(C(F)(F)F)nc4)c3C[C@H]2CN1C(=O)c1ccccc1`, for which the AC50 was 25.1 µM (active).
